# DENV2 CPE rescue: protects cells from dengue virus 2 cytopathic effect; DENV2-infected cells, cytopathic effect rescue, plate reader; CPE inhibition, % at 9.99 µM; hit rate 1.7% among 350,000; AID 651640; in the data active = CPE inhibition above about 20%, passing the limit was not always enough; inconclusive = no clear call, values can overlap the other calls; tested in BHK-21 cells;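 note: 0% = median of neutral control wells and 100% = median of positive control wells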
# Rtt109 Vps75: inhibitors of Candida albicans Rtt109/Vps75 histone acetyltransferase | Q5AAJ8 | purified Rtt109/Vps75, ThioGlo CoA-SH fluorescence, 4 h | inhibition, % at 34.9 µM | hit rate 0.16% among 330,000 | AID 540336;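 active = inhibition of at least 50% in every replicate; inconclusive = best replicate reaches 50% inhibition but some replicates fall short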
# Target sequence (Q5AAJ8 whole entry, looked up): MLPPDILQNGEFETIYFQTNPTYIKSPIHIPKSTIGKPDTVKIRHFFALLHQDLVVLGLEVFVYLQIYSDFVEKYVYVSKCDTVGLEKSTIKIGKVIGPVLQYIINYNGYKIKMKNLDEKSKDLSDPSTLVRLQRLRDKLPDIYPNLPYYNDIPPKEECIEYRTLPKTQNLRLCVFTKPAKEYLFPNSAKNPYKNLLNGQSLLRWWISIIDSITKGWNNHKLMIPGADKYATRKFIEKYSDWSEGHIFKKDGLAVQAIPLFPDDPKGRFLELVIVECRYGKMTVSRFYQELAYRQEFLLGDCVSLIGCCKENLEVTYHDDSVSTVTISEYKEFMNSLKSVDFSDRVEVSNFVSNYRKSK
# PglD DTNB: blocks C. jejuni PglD acetyltransferase activity | AID 602405 | purified PglD enzyme, DTNB colorimetric CoA detection | hit rate 0.098% among 360,000 | inhibition, % at 12.5 µM; in the data active = inhibition above about 16%, passing the limit was not always enough; inconclusive = no clear call, values can overlap the other calls
# N-glyco inh: blocks N-linked glycosylation in D54 reporter cells. D54 ERlucT glycosylation luciferase reporter, 24 h; percent of 100 nM tunicamycin response. reporter increase, % at 12.5 µM. hit rate 0.23% among 360,000;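 active = mean luciferase reporter signal, scaled so untreated is 0 and the glycosylation-blocking control 100, at or above a set limit in every replicate; inconclusive = mean reaches the limit but not every replicate does; inactive = mean below the limit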;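 note: luciferase carries N-glycosylation sites so blocking glycosylation raises the light; 0% = median of neutral control wells and 100% = median of 100 nM tunicamycin wells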
# * = called active by the depositor; ? = inconclusive; nt = no result shown; ! = not confirmed by another sample. The full list was thinned out, with hits kept by preference.
SMILES,DENV2 CPE rescue,Rtt109 Vps75,PglD DTNB,N-glyco inh
C[C@@H]1CN([C@@H](C)CO)C(=O)Cc2cc(NC(=O)Cc3ccccc3)ccc2O[C@H]1CN(C)Cc1ccc(Oc2ccccc2)cc1,1,nt,3,nt
COc1cc(CN2CC3(CCN(S(=O)(=O)c4cn(C)cn4)CC3)c3c(n(C)c4cc(OC)ccc34)[C@H]2CO)cc(OC)c1,7,nt,nt,nt
Nc1[nH]c(C(=O)c2ccccc2)c(-c2ccc(Br)cc2)c1C(=O)NCCc1c[nH]c2ccccc12,18,nt,nt,nt
C[C@@H]1CCCCO[C@H](CN(C)Cc2ccc(C(=O)O)cc2)[C@H](C)CN([C@@H](C)CO)C(=O)c2cc(NC(=O)Nc3ccc(C(F)(F)F)cc3)ccc2O1,41*!,nt,-6,0
Cc1cnc(CNC(=O)c2ccc3oc(C(C)C)nc3c2)[nH]1,-6,7,-2,1
COc1ccccc1S(=O)(=O)N1CC[C@H]2[C@H](CO)Nc3ccc(-c4ccccc4F)cc3[C@H]21,21*,nt,-4,nt
C[C@H](CO)N1C[C@H](C)[C@@H](CN(C)C(=O)c2ccc(F)cc2)Oc2ncc(C#CC3CC3)cc2C1=O,-5,nt,0,nt
CCC(=O)N1[C@H](C#N)[C@@H](c2ccccc2-c2ccccc2)[C@@H]1CO,16,nt,nt,nt
O=C(Nc1ccccc1)N1CCCCN2[C@H](CO)[C@H](c3ccc(Br)cc3)[C@@H]2C1,28*,nt,-2,nt
O=C1c2cccc3c([N+](=O)[O-])ccc(c23)C(=O)N1CCc1ccccn1,-10,6,-1,21
C[C@@H](O)C#Cc1cnc2c(c1)C(=O)N([C@@H](C)CO)C[C@H](C)[C@H](CN(C)C(=O)Nc1ccc(C(F)(F)F)cc1)O2,-2,nt,1,nt
CC(C)Nc1cc(C(C)(C)C)nc2c(-c3ccccc3)cnn12,46*,-10,nt,-8
C[C@@H]1CN([C@H](C)CO)C(=O)Cc2cc(NC(=O)Nc3ccc(C(F)(F)F)cc3)ccc2O[C@H]1CN(C)C(=O)Nc1cccc2ccccc12,-9,nt,3,nt
COc1ccc(C(=O)c2ccc3oc(-c4ccc(OC)cc4)c(C#CCCO)c3c2)cc1,79*,-3,-2,-1
C[C@H]1CCCCO[C@@H](CN(C)S(=O)(=O)c2cn(C)cn2)[C@@H](C)CN([C@@H](C)CO)C(=O)c2cc(NS(=O)(=O)c3cccs3)ccc2O1,-2,nt,4,nt
CC(C)Cc1ccc(C(C)C(N)=NCCc2ccccc2)cc1 (centres undefined),33*,23,-3,16
CC1C(=O)N(Cc2cn(CC3CCCCC3)nn2)CCS(=O)(=O)N1Cc1ccc(-c2ccc(Cl)c(Cl)c2)cc1 (centres undefined),57*,nt,nt,-2
O=C(NC1CC1)c1ccc(NC(=O)C2CCCC2)cc1,72*,7,4,1
Cc1c(C(=O)Nc2c(F)cccc2F)sc2ncn(CC(=O)N3CCCCC3)c(=O)c12,3,1,1,-2
C[C@@H]1CN([C@@H](C)CO)C(=O)Cc2cc(NC(=O)Nc3ccc(F)cc3)ccc2O[C@H]1CN(C)C(=O)Nc1ccc(F)cc1,-7,nt,1,nt
CCc1nc(SCc2ccccc2C)n[nH]1,32*,8,-16,-2
CCCNC(=O)[C@H]1[C@H](CO)[C@H]2Cn3c(ccc(C4=CCCC4)c3=O)[C@H]2N1Cc1ccccc1,10,nt,0,nt
C[C@H](CO)N1C[C@H](C)[C@H](CN(C)S(=O)(=O)c2cn(C)cn2)Oc2ccc(NC(=O)Nc3ccc(C(F)(F)F)cc3)cc2CC1=O,-13,2,-1,60*
CCCNC(=O)N[C@@H]1C=C[C@@H](CC(=O)NC2CCC2)O[C@@H]1CO,-5,nt,-1,nt
O=C(NCCN1C(=O)C2C3C=CC(C3)C2C1=O)Nc1cccnc1 (centres undefined),29*,0,3,0
SMILES,DENV2 CPE rescue,Rtt109 Vps75,PglD DTNB,N-glyco inh
COc1ccc2c3c(n(C)c2c1)[C@@H](CO)N(S(C)(=O)=O)CC31CCN(CC2CCCC2)CC1,56*,nt,nt,nt
c1coc(-c2nc(-c3ccco3)c(-c3ccco3)nc2-c2ccco2)c1,nt,0,-3,9
C[C@H](CO)N1C[C@H](C)[C@H](CN(C)C(=O)c2ccc(F)cc2)Oc2cc(-c3cccc(C#N)c3)ccc2S1(=O)=O,7,nt,-4,nt
COc1ccc(C(C)=O)cc1CSc1nnc(Nc2ccc(C)cc2)s1,47*,-2,3,-2
CN(C)CC(=O)NC[C@H]1N[C@@H](CO)[C@H]1c1ccc(-c2cccc(C#N)c2)cc1,25*,nt,1,nt
O=C(Nc1ccc(Cl)cc1)N[C@H]1CC[C@@H](CCNS(=O)(=O)c2ccccc2F)O[C@H]1CO,-1,nt,2,nt
C/C=C/c1ccc([C@H]2[C@H](CO)N[C@H]2CN(C(=O)C2CCC2)C(C)C)cc1,23*,nt,0,nt
COc1ccc(CN(C)C[C@@H]2Oc3ccc(NC(=O)CCN4CCOCC4)cc3C(=O)N([C@@H](C)CO)C[C@@H]2C)cc1,-4,nt,0,nt
COc1ccc(S(=O)(=O)N(C)C[C@@H]2OCCCC[C@H](C)Oc3ccc(NS(=O)(=O)c4c(C)noc4C)cc3C(=O)N([C@H](C)CO)C[C@H]2C)cc1,96*,nt,-2,nt
CCC(=O)Nc1ccc(C(=O)OCc2ccccc2)cc1,nt,5,-4,-4
C[C@H]1CCCCO[C@H](CN(C)Cc2ccc(C(F)(F)F)cc2)[C@@H](C)CN([C@@H](C)CO)C(=O)c2cc(NS(=O)(=O)c3ccc(Cl)cc3)ccc2O1,-1,nt,1,nt
CO[C@H]1CN(C)C(=O)c2ccc(NC(=O)c3cccc(F)c3)cc2OC[C@H](C)NC[C@@H]1C,2,nt,-1,nt
C[C@@H]1CN([C@H](C)CO)C(=O)c2cc(NC(=O)NC3CCCCC3)ccc2O[C@H]1CN(C)C(=O)Nc1ccc(F)cc1,2,nt,-2,nt
O=C(Nc1ccc2c(c1)CCC2)c1ccccc1,45*,-4,0,-13
Nc1ccc(-c2cc3ccccc3c(=O)o2)cc1,67*,-3,-2,-4
COc1cccc(-c2ccc(C3[C@@H]4CN(S(=O)(=O)c5cn(C)cn5)C[C@H]3N4)cc2)c1 (some centres undefined),131*!,nt,nt,nt
CN1c2ccc(-c3ccccc3F)cc2[C@@H]2[C@@H](CCN2S(=O)(=O)c2ccc(F)cc2)[C@@H]1CO,53*,nt,2,nt
O=C(C1CCCO1)N1CCN(Cc2c(O)ccc3ccccc23)CC1 (centres undefined),nt,142*,3,1
COc1ccc2c3c(n(C)c2c1)[C@H](CO)N(C(=O)CN1CCOCC1)CC31CCN(C(=O)Nc2cccc(F)c2)CC1,33*,nt,nt,nt
C[C@H]1CCCCO[C@H](CN(C)C(=O)Cc2ccccc2)[C@@H](C)CN([C@@H](C)CO)C(=O)c2cc(NC(=O)Nc3ccccc3)ccc2O1,-14,nt,3,nt
CCC(=O)Nc1ccc2c(c1)OC[C@@H](C)N(C(=O)C1CC1)C[C@H](C)[C@H](OC)CN(C)C2=O,36*,nt,nt,nt
C[C@@H]1CCCCO[C@H](CN(C)S(=O)(=O)c2cn(C)cn2)[C@@H](C)CN([C@H](C)CO)C(=O)c2cc(NS(=O)(=O)c3ccc(F)cc3)ccc2O1,-15,nt,-5,nt
COc1ccc(S(=O)(=O)N(C)C[C@@H]2Oc3ccc(N(C)C)cc3CC(=O)N([C@H](C)CO)C[C@@H]2C)cc1,23*,nt,7,nt
O=C(CS)NCCCCCCNC(=O)[C@H]1C[C@H]2C(=O)NCC(=O)N2[C@H]1c1cccc(OCCO)c1,7,nt,7,nt

# From PubChem
